# Reference: ChEMBL document CHEMBL3988442, “University of Dundee, Small-Polar-MMV Screening Library” (2021)
# For some assays here: Measured potencies and affinities stand elsewhere.
# Tests used:
# Set-up in all cases: scale not given: direction of the effect not stated beside the values
# [1] = target: Protein translocase subunit SecA (Escherichia coli (strain K12)) (UniProt P10408); assay: Assay to Identify E. coli SecA ATPase Inhibitors; format: functional; settings: 30 µM
# [2] = target: T1, Ubiquitin-activating enzyme e1, putative (Leishmania donovani (strain BPK282A1)) (UniProt E9BSI1); assay: Leishmania donovani Ubiquitin Activating Enzyme (LdE1); format: functional; settings: 30 µM
# T1 sequence (whole entry): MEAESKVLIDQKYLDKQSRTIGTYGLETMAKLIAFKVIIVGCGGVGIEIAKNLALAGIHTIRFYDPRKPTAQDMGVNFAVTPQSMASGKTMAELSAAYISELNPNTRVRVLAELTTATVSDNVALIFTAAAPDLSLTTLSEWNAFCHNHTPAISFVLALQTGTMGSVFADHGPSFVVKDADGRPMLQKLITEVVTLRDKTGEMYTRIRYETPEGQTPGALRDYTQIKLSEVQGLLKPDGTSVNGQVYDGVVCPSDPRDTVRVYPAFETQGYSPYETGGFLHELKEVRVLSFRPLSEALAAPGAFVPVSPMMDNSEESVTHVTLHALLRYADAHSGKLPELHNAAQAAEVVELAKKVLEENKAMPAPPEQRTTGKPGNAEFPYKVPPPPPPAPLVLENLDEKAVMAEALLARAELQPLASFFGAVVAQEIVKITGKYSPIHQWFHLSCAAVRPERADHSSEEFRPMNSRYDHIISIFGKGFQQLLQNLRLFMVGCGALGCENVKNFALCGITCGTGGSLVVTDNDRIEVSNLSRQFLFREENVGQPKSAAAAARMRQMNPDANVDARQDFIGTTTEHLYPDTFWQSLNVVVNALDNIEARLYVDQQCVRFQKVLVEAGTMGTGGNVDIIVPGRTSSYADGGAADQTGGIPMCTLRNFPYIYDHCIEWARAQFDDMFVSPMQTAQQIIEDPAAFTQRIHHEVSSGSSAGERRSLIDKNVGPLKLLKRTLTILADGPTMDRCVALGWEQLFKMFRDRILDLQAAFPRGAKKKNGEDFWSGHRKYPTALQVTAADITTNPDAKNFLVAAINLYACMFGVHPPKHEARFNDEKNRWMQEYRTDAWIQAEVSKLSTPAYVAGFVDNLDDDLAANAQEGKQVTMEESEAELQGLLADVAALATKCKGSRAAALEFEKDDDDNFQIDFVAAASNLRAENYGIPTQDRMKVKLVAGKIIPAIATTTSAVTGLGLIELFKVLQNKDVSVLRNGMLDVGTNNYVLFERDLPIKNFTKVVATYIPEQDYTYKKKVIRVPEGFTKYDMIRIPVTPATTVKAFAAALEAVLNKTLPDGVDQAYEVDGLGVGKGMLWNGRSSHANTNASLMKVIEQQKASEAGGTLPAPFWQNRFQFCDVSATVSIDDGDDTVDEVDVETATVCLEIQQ
# [3] = target: AMP-activated protein kinase, AMPK (Homo sapiens) (UniProt P54646+O43741+P54619+Q9UGJ0+Q9Y478+Q13131+Q9UGI9); assay: AMP-dependent Kinase enzyme assay. An in vitro enzyme assay that detects ADP turnover that is directly proportional to AMPK activity. This uses naive AMPK that is activated during the assay with MK-8722; format: functional; settings: 30 µM
# [4] = target: Sialic acid-binding Ig-like lectin 9 (Homo sapiens) (UniProt Q9Y336); assay: Hs-Siglec9 ALPHAscreen SOP 20170721; settings: 10 µM
# Sialic acid-binding Ig-like lectin 9 (Homo sapiens), sequence (Q9Y336 whole entry): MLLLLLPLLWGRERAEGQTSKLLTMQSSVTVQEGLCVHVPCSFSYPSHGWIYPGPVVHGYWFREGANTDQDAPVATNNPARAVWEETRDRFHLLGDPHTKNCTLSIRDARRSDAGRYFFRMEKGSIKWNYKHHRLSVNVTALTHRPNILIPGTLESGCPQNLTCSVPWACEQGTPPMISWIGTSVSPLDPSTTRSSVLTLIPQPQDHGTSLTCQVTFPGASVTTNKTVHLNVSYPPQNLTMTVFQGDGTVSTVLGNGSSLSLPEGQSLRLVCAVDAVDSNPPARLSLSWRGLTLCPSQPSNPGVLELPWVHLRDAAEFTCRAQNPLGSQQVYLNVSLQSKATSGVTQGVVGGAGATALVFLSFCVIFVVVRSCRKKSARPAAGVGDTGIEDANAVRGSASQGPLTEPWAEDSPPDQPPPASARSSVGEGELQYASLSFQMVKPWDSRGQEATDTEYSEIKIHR
# Trypanosoma cruzi = assay: Trypanosoma cruzi phosphomannomutase and mannose-1-phosphate guanylyltransferase assay; format: functional; settings: 10 µM
# [5] = target: T2, Arginase-2, mitochondrial (Homo sapiens) (UniProt P78540); assay: in vitro enzyme assay to detect the production of urea directly proportional to the activity of Arginase II; format: functional; settings: 33.3 µM; also: in the data most compounds retested in dose-response had high values
# T2 sequence (whole entry): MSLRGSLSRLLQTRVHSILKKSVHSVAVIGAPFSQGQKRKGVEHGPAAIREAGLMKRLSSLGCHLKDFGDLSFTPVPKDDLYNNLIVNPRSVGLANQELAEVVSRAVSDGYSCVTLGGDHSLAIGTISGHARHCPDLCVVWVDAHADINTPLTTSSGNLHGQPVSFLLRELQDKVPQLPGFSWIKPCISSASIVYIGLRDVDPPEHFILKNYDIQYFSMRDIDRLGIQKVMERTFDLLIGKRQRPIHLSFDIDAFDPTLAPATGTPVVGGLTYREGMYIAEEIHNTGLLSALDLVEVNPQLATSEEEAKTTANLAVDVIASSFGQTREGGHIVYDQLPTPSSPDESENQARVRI
# [6] = target: T3, Proteasome subunit beta (Trypanosoma cruzi) (UniProt O96673); assay: Trypanosoma cruzi proteasome chymotrypsin-like activity (TcProtChymo) assay.; also: in the data most compounds retested in dose-response had high values; format: functional; settings: 9.37 µM
# T3 sequence (whole entry): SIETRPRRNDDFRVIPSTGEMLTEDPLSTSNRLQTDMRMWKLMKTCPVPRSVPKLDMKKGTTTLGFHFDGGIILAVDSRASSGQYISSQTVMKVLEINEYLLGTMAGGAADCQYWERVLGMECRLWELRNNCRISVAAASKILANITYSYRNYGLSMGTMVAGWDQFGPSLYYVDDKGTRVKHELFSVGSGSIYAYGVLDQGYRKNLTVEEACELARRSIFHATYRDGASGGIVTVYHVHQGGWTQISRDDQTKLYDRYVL
# Homo sapiens = species: Homo sapiens; assay: To identify inhibition of the IFN signalling (Jak-Stat) pathway via expression of an eGFP reporter gene under the control of an IFN-stimulated response element (ISRE) containing MxA promoter.; format: functional; settings: 30 µM
# [7] = target: T4, Tyrosyl-tRNA synthetase, putative (Trypanosoma cruzi (strain CL Brener)) (UniProt Q4DSP6); assay: Trypanosoma cruzi tyrosyl tRNA synthetase (TcYRS) _High Tyrosine SOP; format: functional; settings: 30 µM; also: in the data most compounds retested in dose-response had high values
# T4 sequence (whole entry): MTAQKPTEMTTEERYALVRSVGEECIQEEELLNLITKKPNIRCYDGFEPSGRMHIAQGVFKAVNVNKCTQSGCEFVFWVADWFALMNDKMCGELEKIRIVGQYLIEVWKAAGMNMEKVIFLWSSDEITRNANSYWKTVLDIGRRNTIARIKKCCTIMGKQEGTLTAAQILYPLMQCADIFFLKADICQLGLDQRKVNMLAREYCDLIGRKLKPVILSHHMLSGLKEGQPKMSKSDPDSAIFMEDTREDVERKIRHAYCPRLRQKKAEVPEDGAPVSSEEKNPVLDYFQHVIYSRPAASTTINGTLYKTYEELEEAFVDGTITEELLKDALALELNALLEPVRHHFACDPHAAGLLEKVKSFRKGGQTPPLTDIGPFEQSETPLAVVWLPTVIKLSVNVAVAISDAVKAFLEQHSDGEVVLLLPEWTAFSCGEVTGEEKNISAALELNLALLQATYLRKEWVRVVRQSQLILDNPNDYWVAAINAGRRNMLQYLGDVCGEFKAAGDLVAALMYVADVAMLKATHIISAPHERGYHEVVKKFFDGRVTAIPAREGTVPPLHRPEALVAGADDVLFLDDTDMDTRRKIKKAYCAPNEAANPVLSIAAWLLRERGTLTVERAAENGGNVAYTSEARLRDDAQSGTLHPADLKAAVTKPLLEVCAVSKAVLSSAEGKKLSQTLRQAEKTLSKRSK
# [8] = target: T4, Tyrosyl-tRNA synthetase, putative (Trypanosoma cruzi (strain CL Brener)); assay: Trypanosoma cruzi tyrosyl tRNA synthetase (TcYRS) SOP; format: functional; settings: 30 µM
# [9] = target: Chromo domain-containing protein 1 (Saccharomyces cerevisiae (strain ATCC 204508 / S288c) (Baker's yeast)) (UniProt P32657); assay: ScCHD-1 Enzyme Inhibition Assay; format: functional; settings: 30 µM; also: in the data most compounds retested in dose-response had high values
# Chromo domain-containing protein 1 (Saccharomyces cerevisiae (strain ATCC 204508 / S288c) (Baker's yeast)), sequence (P32657 whole entry, the tested form may be a part): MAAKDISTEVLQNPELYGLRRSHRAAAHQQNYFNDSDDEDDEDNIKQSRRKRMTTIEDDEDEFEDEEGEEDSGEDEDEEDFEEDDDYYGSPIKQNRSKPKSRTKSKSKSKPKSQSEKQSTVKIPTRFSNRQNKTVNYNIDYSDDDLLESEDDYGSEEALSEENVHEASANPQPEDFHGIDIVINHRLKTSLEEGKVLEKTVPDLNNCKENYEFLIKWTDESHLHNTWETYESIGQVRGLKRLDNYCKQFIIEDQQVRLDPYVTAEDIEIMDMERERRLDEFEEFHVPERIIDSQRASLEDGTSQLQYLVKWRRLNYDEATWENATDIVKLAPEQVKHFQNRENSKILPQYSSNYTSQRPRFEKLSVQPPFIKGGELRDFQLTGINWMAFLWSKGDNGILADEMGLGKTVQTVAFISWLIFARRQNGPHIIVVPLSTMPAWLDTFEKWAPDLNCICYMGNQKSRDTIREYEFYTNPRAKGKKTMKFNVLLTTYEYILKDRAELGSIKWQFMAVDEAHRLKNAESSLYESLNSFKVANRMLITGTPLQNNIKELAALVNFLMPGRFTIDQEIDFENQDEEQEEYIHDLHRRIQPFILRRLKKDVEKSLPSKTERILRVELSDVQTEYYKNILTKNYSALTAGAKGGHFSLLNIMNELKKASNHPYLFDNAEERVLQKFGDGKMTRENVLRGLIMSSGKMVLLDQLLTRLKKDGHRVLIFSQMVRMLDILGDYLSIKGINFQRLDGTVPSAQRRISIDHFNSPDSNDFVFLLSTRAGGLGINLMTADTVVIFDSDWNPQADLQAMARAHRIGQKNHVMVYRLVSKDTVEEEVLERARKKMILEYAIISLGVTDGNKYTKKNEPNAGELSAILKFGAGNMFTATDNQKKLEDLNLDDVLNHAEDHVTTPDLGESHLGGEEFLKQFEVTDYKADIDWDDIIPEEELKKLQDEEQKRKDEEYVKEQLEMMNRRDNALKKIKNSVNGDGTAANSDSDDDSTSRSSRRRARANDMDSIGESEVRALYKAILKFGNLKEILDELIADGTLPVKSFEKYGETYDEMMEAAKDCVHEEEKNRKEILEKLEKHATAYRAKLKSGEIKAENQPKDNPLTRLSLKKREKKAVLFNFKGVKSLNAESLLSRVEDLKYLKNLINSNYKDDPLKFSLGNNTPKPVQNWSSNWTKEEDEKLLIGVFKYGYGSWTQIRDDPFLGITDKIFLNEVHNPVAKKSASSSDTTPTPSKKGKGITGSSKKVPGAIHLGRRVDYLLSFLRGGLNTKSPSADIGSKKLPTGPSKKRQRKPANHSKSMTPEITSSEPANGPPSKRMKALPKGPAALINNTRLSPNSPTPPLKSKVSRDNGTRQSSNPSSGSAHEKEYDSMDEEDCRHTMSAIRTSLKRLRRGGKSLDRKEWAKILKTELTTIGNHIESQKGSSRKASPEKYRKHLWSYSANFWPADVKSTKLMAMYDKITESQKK
# Protein translocase subunit SecA (Escherichia coli (strain K12)), sequence (P10408 whole entry): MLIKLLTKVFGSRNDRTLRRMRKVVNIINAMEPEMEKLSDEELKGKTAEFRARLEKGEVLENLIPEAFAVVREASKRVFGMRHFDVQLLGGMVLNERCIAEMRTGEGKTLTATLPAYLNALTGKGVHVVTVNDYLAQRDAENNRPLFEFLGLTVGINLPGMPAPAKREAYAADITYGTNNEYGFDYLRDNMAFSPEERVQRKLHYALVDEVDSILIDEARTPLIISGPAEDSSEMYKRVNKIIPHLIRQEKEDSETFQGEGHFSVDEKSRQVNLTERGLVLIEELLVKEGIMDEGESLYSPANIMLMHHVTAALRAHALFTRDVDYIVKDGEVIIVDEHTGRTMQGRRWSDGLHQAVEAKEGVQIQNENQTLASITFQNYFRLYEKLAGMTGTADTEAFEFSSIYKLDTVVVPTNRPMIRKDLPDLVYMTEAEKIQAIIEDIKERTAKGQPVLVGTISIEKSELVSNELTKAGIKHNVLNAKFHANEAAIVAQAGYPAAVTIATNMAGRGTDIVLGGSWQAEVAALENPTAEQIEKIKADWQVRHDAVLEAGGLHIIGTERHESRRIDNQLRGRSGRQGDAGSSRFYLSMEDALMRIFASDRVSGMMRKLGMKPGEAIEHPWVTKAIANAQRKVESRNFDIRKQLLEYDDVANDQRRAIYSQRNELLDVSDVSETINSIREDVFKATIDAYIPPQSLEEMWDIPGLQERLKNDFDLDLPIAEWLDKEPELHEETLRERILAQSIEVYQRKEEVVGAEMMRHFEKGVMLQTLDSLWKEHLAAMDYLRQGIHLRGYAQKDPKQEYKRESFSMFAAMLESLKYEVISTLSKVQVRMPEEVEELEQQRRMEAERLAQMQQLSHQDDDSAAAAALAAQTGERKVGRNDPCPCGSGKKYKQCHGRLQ
Compound,Percent Effect [1] [%],Percent Effect [2] [%],Percent Effect [3] [%],Percent Effect [4] [%],Percent Effect (Trypanosoma cruzi) [%],Percent Effect [5] [%],Percent Effect [6] [%],Percent Effect (Homo sapiens) [%],Percent Effect [7] [%],Percent Effect [8] [%],Percent Effect [9] [%]
Cn1cc(CN2CC[C@H]3C[C@H](c4nc(C5CC5)cs4)O[C@@H]3C2)cn1,-0.2,18.2,-0.28,13.1,6.59,-9.65,10.8,12.1,4.3,16.1,-1.85
Cc1nn(C)cc1C(=O)N1C[C@H]2CC[C@@H]1CN(S(=O)(=O)N(C)C)C2,-0.765,5.33,-1.08,4.66,-8.08,2.6,20.2,13.3,0.546,1.24,-6.02
CC(NC(N)=O)C(=O)N(C)CCCc1cc(-c2ccccc2)no1 (stereo not given),-3.18,2.7,7.96,-4.86,-10.1,-1.29,9.34,25,3.96,6.1,0.208
CC(C)(C)c1n[nH]cc1CN1CCc2nc3ccsc3c(=O)n2CC1,-2.34,25.7,7.24,-3.97,2.96,-7.19,18.7,43.3,-1.07,3.9,-5.96
COCC1CC2(CCN(C(=O)c3ccc(OC)c(Cl)c3)CC2)CO1 (stereo not given),4.75,15.6,-2.46,-7.51,-5.82,9.68,13.8,15.9,-1.06,3.85,-9.46
CCc1nnc2n1CCN(CC(=O)Nc1sccc1C#N)C2,-4.04,10.5,-7.74,-3.22,-8.68,5.4,12.6,-5.63,5.42,6.17,-3.17
CNS(=O)(=O)c1ccc(C(=O)NC2CCOc3ccccc32)o1 (stereo not given),-5.29,18.4,0.291,1.37,0.682,-3.55,11.8,17.5,2.13,18.2,-7.69
CC(CNC(=O)Nc1cn[nH]c1)N1CCOCC1 (stereo not given),-0.592,13,1.69,-6.2,-3.04,6.53,15.9,25,7.62,18.8,-18.5
Cc1ccc(C(=O)N(C)Cc2cc(Br)cs2)c(=O)[nH]1,1.09,7.89,5.18,-2.8,-3.8,-3.55,23.3,0.327,5.32,7.79,-3.78
CC(=O)c1cn(CCC(=O)NCCC(=O)O)c2ccccc12,0.0873,9.33,1.48,3.5,-3.14,-6.16,15.5,0.418,9.52,17.9,-3.67
